# Active and inactive are the calls of the source. Rule for the calls: active = hit-call score of the fitted dose curve at least 0.9, where 1 is the maximum; inconclusive = response in the unintended direction; inactive = score below 0.9.
# Test system: SERPINA7 (gene 6906)
# Test: CCTE_GLTED_hTBG: CCTE's human Thyroxine-binding Globulin (TBG) Inhibition Assay, Great Lakes Toxicology and Ecology Division (GLTED) Lab (AID 2284343);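 note: active chemicals lower fluorescence versus DMSO baseline by displacing probe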
# Procedure: CCTE_GLTED_hTBG is a cell-free, single-readout assay designed to test the chemicals' ability to displace T4 from the human thyroxine-binding globulin (TBG) protein. TBG is incubated in presence of test chemical for 2 hours during which disrupting chemicals displace ANSA from the TBG protein. Results read fluorescence at 380 excitation and 475 emission.CCTE_GLTED_hTBG is the assay component measured from the CCTE_GLTED_hTBG assay. It is designed to make measurements of fluorescent polarization, using a form of binding reporter, as detected with Fluorescence signals by Fluorescence technology.Data from the assay component CCTE_GLTED_hTBG was analyzed at the assay endpoint CCTE_GLTED_hTBG in the positive analysis fitting direction relative to DMSO as the negative control and baseline of activity. Using a type of binding reporter, loss-of-signal activity can be used to understand a chemical's ability to displace T4 from thyroxine-binding globulin. To generalize the intended target to other relatable targets, this assay endpoint is annotated to the 'transporter' intended target family, where the subfamily is 'hormone carrier protein'.
# Human transthyretin (TTR) assay, developed at Great Lakes Toxicology and Ecology Division (GLTED) within the EPA's Center for Computational Toxicology and Exposure (CCTE), is designed to test the chemicals' ability to displace T4 from the TTR protein. TTR (0.5uM) is incubated in presence of test chemical for 2 hours during which disrupting chemicals displace ANSA from the TTR protein. Results read fluorescence at 380 excitation and 475 emission.
row,Compound,AC50
1,CC(C)(c1cc(Br)c(O)c(Br)c1)c1cc(Br)c(O)c(Br)c1,2.16 µM (active)
2,CN(C)c1ccc(C(=C2C=CC(=[N+](C)C)C=C2)c2ccc(N(C)C)cc2)cc1,50 µM (active)
3,CCCCCCCCOC(=O)c1cc(O)c(O)c(O)c1,3.42 µM (active)
4,CC/C(=C(/CC)c1ccc(O)cc1)c1ccc(O)cc1,1.87 µM (active)
5,Cc1oc2c(NC(=O)c3c(Cl)cccc3Cl)cccc2c1C(C)(C)O,13.6 µM (active)
6,CCCCCCCCOc1ccc(C(=O)c2ccccc2)c(O)c1,39.1 µM (active)
7,CCCCCc1ccc(N)cc1,29.9 µM (active)
8,O=C(O)Cc1cc(I)c(Oc2ccc(O)c(I)c2)c(I)c1,0.0733 µM (active)
9,O=C(O)Cn1c(=O)n(Cc2ccc(Br)cc2F)c(=O)c2ccc(Cl)cc21,18.1 µM (active)
10,NC(=O)c1nc(-c2cccc(-c3cc(F)ccc3OCC(F)(F)C(F)(F)F)c2)n[nH]1,3.35 µM (active)
